Source: PubChem BioAssay (Sanford-Burnham Center for Chemical Genomics)
CD11b adhes enh: enhancers of CD11b/CD18 adhesion to fibrinogen, primary screen, K562 cells, luminescence; activation, % at 10 µM; AID 1499, 2009; 93,000 compounds, 0.07% hits; ATPlite luminescence;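 active = 10 µM primary screen giving 50% or more activity, confirmed by 40% or more on retest at that dose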
CYP2C9 act: human CYP2C9 activators, primary screen, biochemical, luminescence; Cytochrome P450 2C9 (Homo sapiens), P11712; recombinant CYP2C9, luciferin-H conversion; hits give high values; factor 1 = untreated enzyme, 0 = blocked; activation factor at 5 µM; 96,000 compounds, 1.4% hits; AID 1024, 2008;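 active = activation factor of 2 or more for CYP2C9 at a 5 µM dose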;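 note: 0 = sulfaphenazole-blocked wells and 1 = vehicle-only wells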
CYP2C9 inh: blockers of cytochrome P450 2C9 activity – biochemical, luminescence, ADME assay, primary screen. 96,000 compounds, 20% hits. inhibition, % at 5 µM. CYP2C9 Supersomes, luciferin-H conversion. P11712;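 active = blocking of liver enzyme CYP2C9 beyond about 50% at 5 µM, limit read from the data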
CYP2C19 activ: human CYP2C19 activators, primary screen, biochemical, luminescence; AID 1025, 2008; recombinant CYP2C19, luciferin-H EGE luminescence; hits give high values; 0 = fully inhibited enzyme, 1 = untreated enzyme; Cytochrome P450 2C19 (Homo sapiens), P33261; 96,000 tested, under 10 active; activation factor at 5 µM;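 active = activation factor of at least 2 at 5 µM in the primary screen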;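 note: 0 = wells with 2.5 mM tranylcypromine and 1 = vehicle-only wells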
Target sequence (P33261 whole entry, looked up): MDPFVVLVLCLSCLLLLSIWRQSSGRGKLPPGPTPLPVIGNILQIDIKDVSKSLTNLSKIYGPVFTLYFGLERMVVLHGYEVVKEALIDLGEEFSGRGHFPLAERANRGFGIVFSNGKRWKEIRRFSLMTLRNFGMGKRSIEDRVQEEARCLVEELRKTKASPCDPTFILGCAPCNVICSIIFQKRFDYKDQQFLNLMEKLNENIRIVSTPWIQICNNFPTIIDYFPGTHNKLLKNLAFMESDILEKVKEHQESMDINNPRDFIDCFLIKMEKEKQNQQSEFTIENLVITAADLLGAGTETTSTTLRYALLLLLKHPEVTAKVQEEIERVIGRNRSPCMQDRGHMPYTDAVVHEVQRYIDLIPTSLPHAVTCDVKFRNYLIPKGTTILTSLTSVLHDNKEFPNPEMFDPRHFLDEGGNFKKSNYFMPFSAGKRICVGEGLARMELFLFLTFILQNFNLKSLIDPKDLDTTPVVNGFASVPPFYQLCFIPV
CD11b adhes inh: inhibitors of CD11b/CD18 adhesion to fibrinogen, primary screen, K562 cells, luminescence; ATPlite luminescence; Mn2+ added to activate the integrin; inhibition, % at 10 µM; Integrin beta-2 (Homo sapiens) + Integrin alpha-M (Homo sapiens), P05107+P11215; 93,000 compounds, 0.54% hits;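 active = primary inhibition of 50% or more at 10 µM, then 40% or more on retest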
CYP2C19 inhib: blockers of cytochrome P450 2C19 activity – biochemical, luminescence, ADME assay, primary screen; P33261; CYP2C19 Supersomes, luciferin-H EGE luminescence, 30 min; inhibition, % at 5 µM; 96,000 compounds, 21% hits; AID 778, 2007;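 active = CYP2C19 inhibition above a set limit at 5 µM in the primary screen, cut at about 50% in these data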;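 note: plate controls were negative control wells for no effect and 2.5 mM tranylcypromine positive control for full effect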
An asterisk follows results filed as active; x = not tested or not shown. Sampled rows, rich in hits. Any-hit rate of the full collection: about 28%.

SMILES | CD11b adhes enh | CYP2C9 act | CYP2C9 inh | CYP2C19 activ | CD11b adhes inh | CYP2C19 inhib
O=C(CC(SCCO)c1ccc(F)cc1)c1ccco1 (stereo not drawn) | -1 | 0.7 | 26 | 0.8 | 23 | 22
CCOc1ccc(N(CC(=O)O)S(=O)(=O)c2ccc(OC)c(OC)c2)cc1 | 1 | 0.9 | 7 | 1 | -15 | 5
Cc1cc(C(=O)OC(C)C(=O)Nc2nc(-c3ccccc3)cs2)c(C)o1 (stereo not drawn) | 1 | 0 | 96* | 0.1 | 19 | 89*
CN(C)CCn1c(C(=O)Nc2ccccc2)cc2ccccc21 | -5 | 1 | 1 | 0.9 | -14 | 12
N#CCSC1=Nc2ccccc2C2=NC(CCC(=O)N3CCN(c4ccccc4)CC3)C(=O)N12 (stereo not drawn) | 4 | 0.3 | 73* | 0.8 | -13 | 16
CCC(C(=O)NCCC1=CCCCC1)c1ccccc1 (stereo not drawn) | -2 | x | x | x | -8 | x
O=C(CCN1CCC(c2ccccc2)C1)c1ccccc1 (stereo not drawn) | x | 0.4 | 58* | 0.1 | x | 88*
Cc1nc(-c2ccccc2O)n(-c2ccccc2)n1 | -2 | 0.3 | 68* | 0.5 | 14 | 53*
CCCCN1C(=O)Cc2c1nc(N)c1c(N)nc(N(CCC)CCC)c(C#N)c21 | 64 | 0.6 | 42 | 1 | -13 | -1
CCn1c2ccccc2c2cc(C3C(C#N)=C(C)NC(C)=C3C#N)ccc21 | -2 | 0 | 95* | 0 | 2 | 100*
COc1ccc(N(C(=O)c2ccco2)S(=O)(=O)c2cccs2)cc1 | -5 | 0.5 | 50* | 0.7 | -12 | 35
CC(=O)Nc1ccc(S(=O)(=O)NC2(C(F)(F)F)N=C(c3ccccc3)NC2=O)cc1 (stereo not drawn) | 6 | 1 | 3 | 1.1 | 2 | -9
CCOc1ccccc1NC(=O)NS(=O)(=O)c1ccc(C)cc1 | 3 | 0.1 | 91* | 0.8 | -4 | 20
CC(C)CNc1c(N)c(=O)oc2ccccc12 | -4 | 0.9 | 12 | 1 | -1 | 0
C=CCn1c(SCC(=O)c2cccs2)nc2sc(CC)cc2c1=O | 1 | 0.7 | 25 | 1 | 2 | -2
Nc1nnc(SCCOc2cccc(Br)c2)s1 | x | 0.5 | 46 | 0.1 | x | 92*
Cc1cccc(NC(=O)CN(C)S(=O)(=O)c2cccs2)c1 | -4 | 0.6 | 38 | 0.2 | 5 | 80*
COc1ccc2c(CC(=O)Nc3ccc(OC)c(NS(=O)(=O)c4ccc(F)cc4)c3)coc2c1 | x | 0.3 | 74* | 0.3 | x | 72*
Cc1ccc(Nc2nc(N)c([N+](=O)[O-])c(N3CCCC(C)C3)n2)cc1C (stereo not drawn) | -17 | x | x | x | 103 | x
O=C(Nc1cccnc1)c1cccc(NC(=O)c2ccco2)c1 | 4 | 1.4 | -42 | 1 | -5 | 3
Cc1cc(C)n2c(SC/C(O)=C(\C#N)c3nc4ccccc4[nH]3)nnc2n1 | 27 | 0.7 | 30 | 0.8 | -3 | 16
COc1ccc(NC(=O)CN(C)S(=O)(=O)c2cccc3cccnc23)cc1 | 0 | 0.1 | 90* | 0.3 | -14 | 70*
Cc1ccc(NC(=O)C2CC(=O)N/C(=N/N=C/c3ccco3)S2)cc1C (stereo not drawn) | 34 | x | x | x | -11 | x
Cc1ccc(C(=O)NCc2nnc(SCC(=O)Nc3sc4c(c3C#N)CCCC4)n2C)cc1 | -11 | 0.8 | 20 | 0.9 | 11 | 6
CCNC(=O)/C(C#N)=C/c1c(N2CCN(Cc3ccc4c(c3)OCO4)CC2)nc2c(C)cccn2c1=O | -1 | x | x | x | -22 | x
SMILES | CD11b adhes enh | CYP2C9 act | CYP2C9 inh | CYP2C19 activ | CD11b adhes inh | CYP2C19 inhib
CCOc1ccc(C2NC(=O)c3n[nH]c(C)c32)cc1 (stereo not drawn) | 1 | 1.1 | -8 | 0.3 | 1 | 69*
COc1ccc(N2CCN(C(=O)CCCOc3cc(=O)n(C)c4ccccc34)CC2)cc1 | 4 | 0.1 | 88* | 0.1 | -5 | 88*
Cc1cc(C)nc(NS(=O)(=O)c2ccc(NC(=O)c3cccs3)cc2)n1 | -5 | 0.6 | 44 | 0.8 | 10 | 16
Cc1ccc(/C(C#N)=C\c2cn(C)c3ccccc23)cc1 | 1 | 0.1 | 92* | 0.2 | 7 | 80*
COc1cc2[nH]c(=O)n(CCCCCC(=O)N3CC=C(c4ccccc4)CC3)c(=O)c2cc1OC | -3 | 0.4 | 61* | 0.2 | 27 | 83*
O=C(c1ccccc1)c1ccc(N2CCOCC2)c(F)c1 | -1 | 0.9 | 9 | 0.3 | 2 | 67*
CCCCCCOC(=O)c1ccc(OC(=O)c2cccnc2)cc1 | 0 | 0.1 | 86* | 0.3 | 20 | 72*
Cc1cc([N+](=O)[O-])ccc1NC(=S)NC(=O)Cc1ccccc1 | -1 | 1 | 4 | 0.8 | 1 | 17
CCOC(=O)c1c(C)[nH]c(C(=O)C(C)OC(=O)c2cccc(OCc3c(C)noc3C)c2)c1C (stereo not drawn) | x | 0.1 | 90* | 0.2 | x | 79*
O=C1CSC(c2cn(-c3ccccc3)nc2-c2cc3ccccc3o2)N1Cc1ccccc1 (stereo not drawn) | 0 | 0.1 | 89* | 0.5 | 9 | 54*
CCOCC(=O)N1CCN(c2ccc([N+](=O)[O-])cc2)CC1 | -1 | x | x | x | -9 | x
Nn1c(SCC(=O)N2CCCc3ccccc32)nnc1-c1ccc(Cl)cc1 | -3 | 0.9 | 13 | 0.9 | 4 | 12
CN(CC(=O)Nc1c(Cl)cccc1Cl)C(=O)CCCN1C(=O)c2ccccc2C1=O | -7 | 0.1 | 86* | 0.7 | 22 | 30
CCOC(=O)c1ccc(NC(=O)CN2C(=O)C(CC)SC(CC)C2=O)cc1 (stereo not drawn) | -2 | x | x | x | -4 | x
CN(C)S(=O)(=O)c1cccc(C(=O)NC2CCCc3ccccc32)c1 (stereo not drawn) | -4 | 0.9 | 12 | 0.9 | -4 | 13
CCCCCCCCOC(=O)C1=C(C)Nc2nnnn2C1c1cccs1 (stereo not drawn) | -6 | 0.1 | 94* | 0.2 | 54 | 76*
CC(=O)c1cccc(NC(=O)COc2nsnc2N2CCOCC2)c1 | -2 | 0.6 | 41 | 0.5 | 6 | 50
COc1ccc(NC(=O)Cc2c(C)n(C(=O)c3ccc(Cl)cc3)c3ccc(OC)cc23)cc1 | 1 | x | x | x | 0 | x
CCOC(=O)c1c(NC(=O)CSc2nc3ccccc3s2)sc(C(C)=O)c1C | -6 | 0.2 | 78* | 0.7 | -4 | 29
Cc1ccccc1OCCN1C(=O)NC2(CCc3ccccc32)C1=O (stereo not drawn) | x | 2* | -95 | 0.7 | x | 35
CC(C)(C)NC(=O)C1CCN(C(=O)c2ccc(-c3ccccc3)cc2)CC1 | 2 | 0.8 | 15 | 1 | 29 | -4
O=C(CSc1nnnn1-c1ccccc1F)Nc1nc2ccccc2s1 | 1 | 0.9 | 11 | 0.9 | -16 | 11
Cc1ccc(Nc2nc(N)nc(CSc3nccn3C)n2)c(C)c1 | 3 | 1.1 | -7 | 0.9 | -4 | 8
